About 7,900 targets were measured; listed, in parts, are those with a hit and a random draw of the rest. About 0.6% of all pairs of compound and target were hits. Unmarked numbers belong to inactive results.

Experimental findings from the supplement of paper PMC10849652 are described below.

Chain of AAK1 (Q2M2I8 whole entry, looked up): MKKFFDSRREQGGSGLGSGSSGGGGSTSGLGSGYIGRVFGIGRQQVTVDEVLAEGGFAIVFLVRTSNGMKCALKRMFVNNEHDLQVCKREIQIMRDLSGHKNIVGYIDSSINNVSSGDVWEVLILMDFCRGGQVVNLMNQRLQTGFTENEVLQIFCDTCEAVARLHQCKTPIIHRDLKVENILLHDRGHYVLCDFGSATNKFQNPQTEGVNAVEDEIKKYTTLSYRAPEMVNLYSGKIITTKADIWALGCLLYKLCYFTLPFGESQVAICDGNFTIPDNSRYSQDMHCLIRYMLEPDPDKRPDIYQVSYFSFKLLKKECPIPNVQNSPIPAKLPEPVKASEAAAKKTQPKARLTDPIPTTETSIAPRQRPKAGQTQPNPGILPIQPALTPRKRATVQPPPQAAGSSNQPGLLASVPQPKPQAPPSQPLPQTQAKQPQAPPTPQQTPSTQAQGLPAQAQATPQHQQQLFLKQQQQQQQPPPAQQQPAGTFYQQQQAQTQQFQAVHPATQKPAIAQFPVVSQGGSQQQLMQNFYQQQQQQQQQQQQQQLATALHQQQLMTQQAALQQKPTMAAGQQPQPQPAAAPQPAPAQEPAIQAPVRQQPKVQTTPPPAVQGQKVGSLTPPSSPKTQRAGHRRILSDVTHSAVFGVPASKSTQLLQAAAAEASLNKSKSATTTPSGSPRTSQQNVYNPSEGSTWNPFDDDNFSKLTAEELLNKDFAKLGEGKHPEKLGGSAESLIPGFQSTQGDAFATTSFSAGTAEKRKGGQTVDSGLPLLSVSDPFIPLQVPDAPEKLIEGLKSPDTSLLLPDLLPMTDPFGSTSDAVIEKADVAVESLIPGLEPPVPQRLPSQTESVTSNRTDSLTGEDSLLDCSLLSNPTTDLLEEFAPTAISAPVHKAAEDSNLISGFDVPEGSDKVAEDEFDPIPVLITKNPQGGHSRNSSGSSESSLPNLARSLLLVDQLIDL

The target in this test is AAK1 (UniProt Q2M2I8). The test can be described thus: log2 fold change, soluble protein after heating vs DMSO (PISA); higher = thermal stabilisation; K562 cells, 10 uM, 30 min; active = over 0.2 and 3.5 SD of the protein, either way, in both replicates (recomputed). The method, boiled down:
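K562 cells at 2×10^6 cells/mL were given 10 μM compound for 30 min. Aliquots then went through 3 min of heating across 48°C-58°C, were pooled, and were extracted in PBS with 0.5% NP-40 at 4°C, and the supernatant after 21,000xg for 90 min was quantified by TMTpro 16plex LC-MS/MS with channel sums equalised. Thermal stability relative to control samples, from duplicates, is given as log2 fold change.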
`CO[C@H]1C[C@@H]2CC[C@@H](C)[C@@](O)(O2)C(=O)C(=O)N2CCCC[C@H]2C(=O)O[C@H]([C@H](C)C[C@@H]2CC[C@H](n3cnnn3)[C@H](OC)C2)CC(=O)[C@H](C)/C=C(\C)[C@@H](O)[C@@H](OC)C(=O)[C@H](C)C[C@H](C)/C=C/C=C/C=C/1C` [zotarolimus]: the log2 fold change is -0.004.

`CCCc1cc(C)[nH]c(=O)c1CNC(=O)c1cc(-c2ccnc(N3CCN(C)CC3)c2)cc2c1cnn2C(C)C`: the log2 fold change was 0.08.

For the compound `Cn1c2cc(S(C)=O)sc2c2cnn(Cc3cccc(N)c3)c(=O)c21` (stereo not given), the log2 fold change was -0.108.

Consider `O=C(Nc1nc2ccccc2n1CCN1CCOCC1)c1cccc([N+](=O)[O-])c1` [IRAK-1-4 Inhibitor I], for which the log2 fold change was -0.085.

With `C=CC(=O)N1CCC[C@@H](n2nc(-c3ccc(Oc4ccccc4)cc3)c3c(N)ncnc32)C1` [ibrutinib], the log2 fold change was 0.051.

As to `NC(=O)c1ccc2nc(-c3ccc(Oc4ccc(Cl)cc4)cc3)[nH]c2c1`, the log2 fold change was 0.005.

Take `Cn1cc(-c2ccc3c(c2)CCN3C(=O)Cc2cccc(C(F)(F)F)c2)c2c(N)ncnc21`: the log2 fold change is -0.011.

For `Cc1cccc(CC(=O)N2CCc3c2ccc(-c2cn(C)c4ncnc(N)c24)c3F)n1`, the log2 fold change was -0.048.

Consider `Cc1nc(Nc2ncc(C(=O)Nc3c(C)cccc3Cl)s2)cc(N2CCN(CCO)CC2)n1` [dasatinib], for which the log2 fold change is -0.203.

On to `NC(=O)c1cnc(N[C@@H]2CCCC[C@@H]2N)nc1Nc1cccc(-n2nccn2)c1`, for which the log2 fold change was 0.055.

Regarding `Cc1ccc2c(=O)c3ccccc3n(CCCN)c2c1C`, the log2 fold change is -0.017.

As for `C[C@@H]1COCCN1c1cc(C2(S(C)(=O)=O)CC2)nc(-c2cccc3[nH]ccc23)n1`, the log2 fold change is 0.028.

As for `O=C1NC(=NCc2cccs2)S/C1=C\c1ccc2ncccc2c1`, the log2 fold change was 0.339.

On to `COc1cc(C(=O)O)ccc1NC(=O)[C@@H]1N[C@@H](CC(C)(C)C)[C@](C#N)(c2ccc(Cl)cc2F)[C@H]1c1cccc(Cl)c1F` [idasanutlin], for which the log2 fold change is -0.129.

`CN(C)CC(=O)Nc1ccc2[nH]c(=O)c3ccccc3c2c1`: the log2 fold change was 0.087.

`C#Cc1cccc(Nc2ncnc3cc(OCCOC)c(OCCOC)cc23)c1` [erlotinib]: the log2 fold change was -0.028.

Regarding `Cc1cc(SCc2sc(-c3ccc(C(F)(F)F)cc3)nc2C)ccc1OCC(=O)O`, the log2 fold change is 0.096.

`CCn1c(C(=O)N(C2CC2)C2CC2)cc2c3c(ncn3C)c(Nc3cc(C)n(C)n3)nc21`: the log2 fold change is 0.019.

In the case of `C[C@H](Nc1ncnc2nc[nH]c12)c1cc2cccc(Cl)c2c(=O)n1-c1ccccc1` [duvelisib], the log2 fold change was 0.186.

Consider `Fc1ccc(Cl)cc1-c1nc(Nc2ccncc2)c2nccnc2n1`, for which the log2 fold change was 0.019.

As for `O=C(Nc1cccc(Nc2ncc(Br)c(NCCc3cnc[nH]3)n2)c1)N1CCCC1`, the log2 fold change is 0.265.

For `NC1(Cc2ccc(Cl)cc2)CCN(c2ncnc3[nH]ccc23)CC1`, the log2 fold change was -0.085.

In the case of `CS(=O)(=O)c1ccc(-c2cnc(N)c(C(=O)Nc3ccccc3)n2)cc1`, the log2 fold change was 0.043.

Regarding `CCN(CC)Cc1ccc2cc(COC(=O)Nc3ccc(C(=O)NO)cc3)ccc2c1` [givinostat], the log2 fold change was 0.042.

As to `O=C1c2ccccc2-c2n[nH]c3cccc1c23`, the log2 fold change was 0.319.

`CC(C)(C)Cn1c(N)nc2ccc(-c3[nH]c(C(C)(C)C)nc3-c3ccc(F)cc3)nc21` [ralimetinib]: the log2 fold change was 0.04.

As for `Cc1nc(Nc2n[nH]c3c2CN(C(=O)N[C@H](CN(C)C)c2ccccc2)C3(C)C)c2sccc2n1`, the log2 fold change is 0.158.

For the compound `CNCc1ccc(-c2[nH]c3cc(F)cc4c3c2CCNC4=O)cc1` [rucaparib], the log2 fold change was -0.013.

`Cc1ccc(C(=O)N(CCCN)[C@@H](c2nc3cc(Cl)ccc3c(=O)n2Cc2ccccc2)C(C)C)cc1` [ispinesib]: the log2 fold change was 0.091.

Consider `Cc1ccc(NC(=O)c2cccc(N(C)C)c2)cc1NC(=O)c1ccc(O)cc1`, for which the log2 fold change is 0.
